# Measured values as given in PubChem BioAssay.
# Calls of active or inactive are those of the source. Cut-off read from the data, not from the text of the source, unless noted: active = inhibition above about 80%; inactive = the rest.
# Assays:
# [1] = sensitizers of A549 cells to miR-34 induction, primary screen, imaging, A549 dox-inducible miR-34, nuclei and caspase counts (AID 1347080;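 active = compounds whose cell count with miR-34 switched on is under 0.7 times the count with it off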); details: A549 miR-34 inducible, Hoechst nuclei count, 48 h
# [2] = survival rescue of mitochondrial mutant cells in low glucose, primary screen, MELAS cybrids, Rieske KO mouse fibroblasts, CellTiter-Glo (AID 1508586;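 active = mean z-score across replicates of 1.96 or higher in either the MELAS or the Rieske mutant cell line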;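 note: z relative to plate mean and SD of compound and empty wells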)
# [3] = LFS_MB_P medulloblastoma growth inhibition, cell-based, chromothripsis tumors, cisplatin or BGB combos (AID 1671449); details: LFS_MB_P medulloblastoma cells;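 note: cells exposed for 96 hours; 0% = vehicle DMSO and 100% = killing by high DMSO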
# [4] = HDN33 neuroblastoma growth inhibition, cell-based, chromothripsis tumors, cisplatin or BGB combos (AID 1671450); details: HDN33 neuroblastoma cells, stronger effect = higher value;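 note: cells exposed to compound for four days; 0% = vehicle DMSO and 100% = cell killing by high DMSO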
# [5] = ICB984 medulloblastoma cell growth inhibition, synergistic combos for chromothripsis tumors, cisplatin or BGB combos (AID 1671451; call rule not given here;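 note: cells exposed for 96 hours before readout; 0% = vehicle DMSO and 100% = killing by high DMSO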); details: ICB984 medulloblastoma cells, drug combinations, stronger effect = higher value
# [6] = LFS_MB_1R medulloblastoma cell growth inhibition, synergistic combos for chromothripsis tumors, cisplatin or BGB combos (AID 1671452); details: LFS_MB_1R medulloblastoma cells, stronger effect = higher value;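 note: cells exposed for 96 hours before readout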
# [7] = HTB85 osteosarcoma cell growth inhibition, synergistic combos for chromothripsis tumors, BGB or cisplatin IC20 combos (AID 1671453); details: HTB85 osteosarcoma cells, drug combinations, stronger effect = higher value;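 note: cells exposed for 96 hours before readout; 0% = vehicle DMSO and 100% = high DMSO killing control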
# [8] = CRL2098 osteosarcoma cell growth inhibition, synergistic combos for chromothripsis tumors, BGB or cisplatin IC20 combos (AID 1671454); details: CRL2098 osteosarcoma cells, drug combinations, stronger effect = higher value;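 note: cells exposed for 96 h before readout; 0% = vehicle DMSO and 100% = killing by high DMSO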
# [9] = HD-MB03 medulloblastoma cell growth inhibition, synergistic combos for chromothripsis tumors, BGB or cisplatin IC20 combos (AID 1671455; in the data active = inhibition above about 83%;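 note: 0% = vehicle DMSO and 100% = high DMSO as cytotoxic control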); details: HD-MB03 medulloblastoma cells, stronger effect = higher value
# [10] = UWB1.289 ovarian carcinoma cell growth inhibition, synergistic combos for chromothripsis tumors, BGB or cisplatin combos (AID 1671456); details: UWB1.289 ovarian carcinoma cells, stronger effect = higher value;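 note: cells exposed to compound for four days; 0% = vehicle DMSO and 100% = killing by high DMSO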
# [11] = LFS_MB_2R medulloblastoma cell growth inhibition, synergistic combos for chromothripsis tumors, cisplatin combos (AID 1671457); details: LFS_MB_2R medulloblastoma cells, stronger effect = higher value;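 note: cells exposed to compound for four days before readout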
# [12] = MDA-MB-436 breast carcinoma cell growth inhibition, synergistic combos for chromothripsis tumors, BGB or cisplatin combos (AID 1671458; call rule not given here;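 note: cells exposed for 96 hours; 0% = vehicle DMSO and 100% = killing by high DMSO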); details: MDA-MB-436 breast carcinoma growth inhibition, drug combinations, stronger effect = higher value
# [13] = UWB1.289_BRCA1 ovarian cancer growth, cell-based, BGB or cisplatin combinations (AID 1671459); details: UWB1.289 BRCA1 ovarian carcinoma, drug combinations, stronger effect = higher value
# [14] = human astrocyte viability loss, single and combined drugs, cytotoxicity control for chromothriptic childhood tumor combination screen, cell-based, BGB or cisplatin IC20 combos (AID 1671460); details: Human astrocytes, drug combinations, stronger effect = higher value;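 note: cells exposed to compounds for 96 hours before viability readout; 0% = vehicle and 100% = killing control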
# [15] = growth inhibition of BT084 medulloblastoma cells, cell-based, ICGC_MB145, cisplatin and BGB IC40 combos (AID 1671461); details: drug combinations, stronger effect = higher value;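 note: cells exposed to drugs for 96 hours; 0% = vehicle DMSO and 100% = high DMSO full killing control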
# [16] = growth inhibition of RCMB18 medulloblastoma cells, cell-based, cisplatin and BGB IC40 combos (AID 1671462); details: stronger effect = higher value;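 note: cells exposed to compound for four days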
# [17] = growth inhibition of CRL1545 osteosarcoma cells, cell-based, cisplatin and BGB IC20 combos (AID 1671464); details: stronger effect = higher value;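 note: cells exposed to compound for 96 hours before readout; 0% = vehicle DMSO and 100% = high DMSO killing control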
# [18] = measured here: combination with BGB IC40, at 0.05 µM
# [19] = measured here: with BGB IC20 combination, at 0.5 µM
# [20] = measured here: with cisplatin IC20 combination, at 0.5 µM
# [21] = measured here: combination with cisplatin, at 0.5 µM
# [22] = measured here: combination with cisplatin, at 5 µM
structure (smiles),measurement,setting,value
Nc1ncn(C2OC(CO)C(O)C2O)c(=O)n1 (centres undefined),fold change,"[1]; stronger effect = lower value, cell number ratio, induced over uninduced",0.707 (inactive)
same,fold change,[1]; measured here: relative caspase fold change +Dox/-Dox,0.203
same,cell count,"[1]; measured here: total cells with miR-34 induction, stronger effect = lower value",2140
same,cell count,[1]; measured here: total cells without miR-34 induction,3020
same,z-score,"[2]; MELAS cybrid survival, CellTiter-Glo 48 h, stronger effect = higher value",-0.256 (inactive)
same,z-score,"[2]; Rieske KO mouse fibroblast survival, CellTiter-Glo 72 h",0.025
same,inhibition,"[3]; at 0.5 µM, stronger effect = higher value",-5.82% (inactive)
same,inhibition,"[3]; measured here: combination with BGB IC20, at 0.005 µM",12.2%
same,inhibition,"[3]; measured here: combination with BGB IC40, at 0.005 µM",6.88%
same,inhibition,[3]; [18],-0.515%
same,inhibition,"[3]; measured here: combination with cisplatin, at 0.5 µM, stronger effect = higher value",-8.35%
same,inhibition,"[3]; measured here: combination with cisplatin, at 5 µM, stronger effect = higher value",15.6%
same,inhibition,"[4]; BGB combo, at 5 µM",35.3%
same,inhibition,[4]; at 0.5 µM,3.8% (inactive)
same,inhibition,"[4]; cisplatin combo, at 5 µM",38.5%
same,inhibition,[4]; [19],-3.13%
same,inhibition,[4]; [20],6.68%
same,inhibition,"[4]; single agent, at 5 µM",47.8%
same,inhibition,"[5]; BGB IC20 combo, at 0.005 µM",3.99%
same,inhibition,"[5]; BGB IC40 combo, at 0.005 µM",-4.47%
same,inhibition,"[5]; BGB IC40 combo, at 0.05 µM",64.1%
same,inhibition,[5]; at 0.5 µM,-14.1% (inactive)
same,inhibition,"[5]; cisplatin combo, at 0.05 µM",62.8%
same,inhibition,"[5]; cisplatin combo, at 0.5 µM",-8.65%
same,inhibition,"[5]; cisplatin combo, at 5 µM",-9.29%
same,inhibition,"[5]; measured here: 5 uM single agent, at 5 µM",-4.38%
same,inhibition,[6]; at 0.5 µM,1.69% (inactive)
same,inhibition,[6]; [18],-18.7%
same,inhibition,[6]; [21],-16%
same,inhibition,[6]; [22],-12%
same,inhibition,[7]; at 0.5 µM,-6.96% (inactive)
same,inhibition,"[7]; measured here: with BGB IC20, at 0.5 µM",-12.6%
same,inhibition,"[7]; measured here: with BGB IC20, at 5 µM",18.2%
same,inhibition,"[7]; measured here: with cisplatin IC20, at 0.5 µM",-13.1%
same,inhibition,"[7]; measured here: with cisplatin IC20, at 5 µM",4.48%
same,inhibition,"[7]; single agent, at 5 µM",30.1%
same,inhibition,[8]; at 0.5 µM,-21% (inactive)
same,inhibition,"[8]; measured here: combination with BGB at IC20, at 0.5 µM",-8.95%
same,inhibition,"[8]; measured here: combination with cisplatin at IC20, at 0.5 µM",-58.6%
same,inhibition,[9]; at 0.5 µM,2.06% (inactive)
same,inhibition,"[9]; measured here: combo with BGB at IC20, at 0.5 µM",4.05%
same,inhibition,"[9]; measured here: combo with cisplatin at IC20, at 0.5 µM",0.735%
same,inhibition,[10]; at 0.5 µM,18.4% (inactive)
same,inhibition,"[10]; measured here: inhibition with BGB combination, at 0.05 µM",8.02%
same,inhibition,"[10]; measured here: inhibition with cisplatin combination, at 0.05 µM",-5.92%
same,inhibition,[11]; at 0.5 µM,-0.31% (inactive)
same,inhibition,[11]; [21],-2.9%
same,inhibition,[11]; [22],21.8%
same,inhibition,[12]; at 0.5 µM,12.3% (inactive)
same,inhibition,"[12]; measured here: BGB combination, at 0.5 µM",18%
same,inhibition,"[12]; measured here: BGB combination, at 5 µM",23.9%
same,inhibition,"[12]; measured here: cisplatin combination, at 0.5 µM",0.452%
same,inhibition,"[12]; measured here: cisplatin combination, at 5 µM",23.8%
same,inhibition,"[13]; BGB combination, concentration series, at 5 µM",63.4%
same,inhibition,[13]; at 0.5 µM,20.7% (inactive)
same,inhibition,"[13]; cisplatin combination, concentration series, at 5 µM",51%
same,inhibition,[14]; at 0.5 µM,13.2% (inactive)
same,inhibition,"[14]; measured here: combo with BGB IC20, at 0.5 µM",17.7%
same,inhibition,"[14]; measured here: combo with cisplatin IC20, at 0.5 µM",11.2%
same,inhibition,[15]; at 0.5 µM,10.9% (inactive)
same,inhibition,"[15]; cisplatin combination, at 0.5 µM",-8.96%
same,inhibition,"[15]; cisplatin combination, at 5 µM",53.9%
same,inhibition,"[15]; measured here: BGB IC40 combination 0.05 uM, at 0.05 µM",30.7%
same,inhibition,"[15]; single agent, at 5 µM",8.5%
same,inhibition,[16]; at 0.5 µM,6.45% (inactive)
same,inhibition,"[16]; cisplatin combo, at 5 µM",53.3%
same,inhibition,"[16]; measured here: BGB IC40 combination, at 0.05 µM",-6.06%
same,inhibition,[16]; [21],6.83%
same,inhibition,"[16]; single agent, at 5 µM",41.5%
same,inhibition,[17]; at 0.5 µM,0.69% (inactive)
same,inhibition,[17]; [19],16.1%
same,inhibition,[17]; [20],-8.76%
same,inhibition,"[17]; single agent, at 0.05 µM",-10.6%
same,inhibition,"[17]; single agent, at 5 µM",9.69%
